# Measured values taken from the supplement of paper PMC6555819.
# Tested on: PPARg:RXRa 30nM:10nM, anti-RXR (NR concentration 30 nM, RXRa partner concentration 10 nM)
# Assay: PBM binding z-score (relative to random genomic background probes); higher = stronger binding; sequences stand for … in GC…GCGATTGACAGCGTAGAATGAAGG
# Outline: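 Each nuclear receptor dimer, without ligand, was incubated for 1 h on custom Agilent 4×180K protein-binding microarrays. Binding was detected with antibodies against each partner (one per run), and scanned fluorescence was regression-normalized. The binding z-scores are referenced to random human genomic background probes.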
row,Sequence,PBM binding z-score
1,CCACGGAGGACAGAAGGTCAGAGCTGTCCGCTTT,-0.771
2,ATCTCGAGGTAAAGTTCAGTGAAAGATCGATAGA,1.91
3,CCAGACAGGTGTAAGGTAACTCAGTCTGGTACGC,-0.246
4,CGAACTAGGTCATCCAGGACAGTGTATACATTGA,3.25
5,CGAACTAGGTCATCCAGGGCAGTGAATACATTGA,4.15
6,GCTTTCGGGTCAAAGGTTATAGCATGAATAGAAT,8.67
7,GCGACTGGGGTAAAGCAGGTTACCATAAGGTTGG,0.0678
8,AGAATGAGGTTATGAAGATCAGGGAATTGCGGTC,1.05
9,GGAACGAGGGAAAAGTTGATAGCATCTGTCGACG,1.71
10,ATATGTAGGTTAGCTGGGTTCATTCAGACTAGGC,1.75
11,AGAATGAGGTTATAAGTAGATCAGGGAAGAAAGT,1.34
12,TCTAGCAGGCCAAAGGGTCACTCAAGAGGTACGG,3.5
13,GCGACTGGGGCAAAGCAAGTTACCATAAGGTTGG,-0.269
14,GTACCAAGGTGAATAGGACGTTGATGAGTAGGCG,0.338
15,TCAAGTAGGTTACCAATGGGGCATTCAGCTTTCT,3.34
16,TCATATAGGTACTACAGGTGAAAGTCGGCATCTA,3.93
17,TCATATAAGTAAACAGGTGAAAGTCCGTAAGTTA,4.41
18,TCATGTAGGTAAATGCTAGGTGAAAGTCCGATCT,2.88
19,CCTTACGGGTCACGAGGTTATAGGACGACGAGCG,3.51
20,ATATCAAGGTGATCGTGAGGTCGTTGATACTAAC,0.0904

row,Sequence,PBM binding z-score
1,TAGCCTAGGTCATGCGGGCCACTATAGTGTCGGC,0.295
2,GTACCAAGGTGAAGAGGTCGTTGATGAGTAGGCG,0.544
3,CCTAGTTGGTCAAAGTCACACACGCTATAGGTAC,0.915
4,TCTTGTAGATCAAGCACGTTAAGAAAGCCTGAGT,2.5
5,TTACCAAGGTGAGAGGTCGTTGATGCACGCCTTG,4.84
6,TCTTGTAGATCAAAGGCTAAGAAAGCCGAAGCCT,4.4
7,TAGCCTAGGTCAGAACGGGCCAGTATACGCTATA,-0.161
8,ATCGAAAGGTCGAAGGCGAGTATACCCACCCGAA,0.887
9,CCTAGCAAGCCAATCTGGGTCACTCAAGGCTTGA,-0.259
10,CCGAGTTGGTCAGGAGGTCACACACCGGATATGA,0.983
11,AGAGACAGGTGAGTGAAGGTAACTCAGCTGGACG,0.0896
12,GCTCGGCGGACAAGGTCAGAGCTTTGTCCGTAGA,-0.807
13,ACTAGCAGGCCAAGTTTGGGCCACTCAAACAAAG,-0.785
14,ACTAGCAGGCCAAGTTTGGGTCACTCAGACAAAG,-0.237
15,CCTTACGGGTCACTCCAGGGTATAGCATCGGAGT,1.19
16,GGAACGAGGGCAATTTGATAGCAGAGTTTGATGG,0.15
17,CGTCCAAGGTCATAGGAGGTCAGTTAAGACAGAT,2.29
18,CGTCCAAGGTGAGCAGGTCAGTGAAAGCGACGTG,-0.475
19,GCTAGTTGGTCAGTAAAAGGTCACACATCGGTCG,2.08
